This is an account of results in PubChem BioAssay (NCATS).

Experiment [1] can be described thus: qHTS Assay for Identification of Small Molecule Agonists for Hypoxia Response Element Signaling Pathway (AID 914; active means well fitted activation curve with a large enough effect in the signal ratio, with a control signal flat, not every such curve was filed as active; the % refers to the signal ratio; further: potency means the concentration at half of the fitted maximal effect). The following applies: ME-180 (cervical carcinoma) HRE-bla reporter, beta-lactamase ratio, CoCl2, 17 h; activation: stronger effect = higher value. A digest of the protocol:
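Positive modulation of EC50 CoCl2-induced hypoxia response element signaling is measured in ME-180 cells with a beta-lactamase reporter. Compounds are titrated, incubation runs 17 hours, and %Activity derives from the blue/green ratio.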
A general note: qHTS replaces the single test concentration by a dilution series.

Experiment [2] can be described thus: qHTS Assay for Identifying Gametocytocidal Compounds (AID 743244; active means well fitted curve in the direction sought with a large enough effect; an effect the other way counts as inactive or inconclusive; further: potency means the concentration at half of the fitted maximal effect). The following applies: P. falciparum 3D7 stage III-V gametocytes, alamarBlue, 72 h. Put shortly: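 Viability read-out was resazurin reduction (alamarBlue, 24 h) measured at Ex 525/Em 598 nm. Beforehand, late-stage (III-V) 3D7 P. falciparum gametocytes at 20,000 cells/well were incubated with compound 72 h at 37C under 5% CO2.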

The nature of experiment [3]: Primary qHTS for inhibitors of SARS-S pseudo-typed particle cell entry (AID 1479145). Further: nearly all actives have a fitted effect of over 45% in size. Further: potency means the concentration at half of the fitted maximal effect. On activity change, negative = inhibition: on the % scale 0 is the no-effect control and ±100 the full control effect. The following applies: outcome: dose series up to 57.1 µM unless noted.
The nature of experiment [4]: Primary qHTS for inhibitors of MERS-S pseudo-typed particle cell entry (AID 1479149). Further: potency means the concentration at half of the fitted maximal effect; nearly all actives have a fitted effect of over 60% in size. The following applies: outcome: dose series up to 57.1 µM unless noted.
Experiment [5] in a line: Primary qHTS for Vero E6 cytotoxicity: counterscreen for inhibitors of SARS-S pseudo-typed particle cell entry (AID 1479150). Further: potency means the concentration at half of the fitted maximal effect. On activity change, negative = cytotoxicity: on the % scale 0 is the no-effect control and ±100 the full control effect. The settings on record: outcome: dose series up to 57.1 µM unless noted.
Experiment [6] is described as follows: Confirmatory qHTS for VERO E6 Cytotoxicity Assay: Counterscreen for SARS-CoV-2 CPE Assay (AID 1508605). Further: on the % scale 0 is the no-effect control and ±100 the full control effect; nearly all actives have a fitted effect of over 60% in size.
Experiment [7] in a line: Confirmatory qHTS for activators (rescue) of SARS-CoV-2 Cytopathic Effect (CPE) (AID 1508606). Further: potency means the concentration at half of the fitted maximal effect; nearly all actives have a fitted effect of over 70% in size.
A short description of experiment [8]: Confirmatory qHTS to identify inhibitors of SARS-CoV-2 cell entry (AID 1645844). Further: potency means the concentration at half of the fitted maximal effect; nearly all actives have a fitted effect of over 45% in size. Put shortly:
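HEK293-ACE2, overnight seeding; cpd 1 h, 37C/5% CO2; + SARS-CoV-2-S MLV PP (Wuhan-Hu-1, ΔC19); 48 h; Bright-Glo luminescence. Data normalised to S PP and bald PP wells.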

Experiment [9] can be described thus: Primary qHTS to identify inhibitors of SARS-CoV-2 cell entry (AID 1645846). Further: nearly all actives have a fitted effect of over 45% in size. Further: potency means the concentration at half of the fitted maximal effect. The settings on record: SARS-CoV-2 pseudovirus cell entry assay, luminescence; activity change, negative = inhibition: at 57.1 µM (top of the series) unless noted. Put shortly:
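Using luciferase-reporting pseudoviruses carrying Wuhan-Hu-1 spike, the screen tracks entry into stably ACE2-expressing cells over 48 hr. Activity is expressed relative to spike particles versus particles lacking any fusion protein.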

Experiment [10] in a line: VSVG counterscreen qHTS to identify inhibitors of SARS-CoV-2 cell entry (AID 1645847). Further: potency means the concentration at half of the fitted maximal effect; nearly all actives have a fitted effect of over 65% in size. A digest of the protocol:
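Entry of VSV-G pseudotyped particles into human ACE2-expressing HEK293 cells was measured by luciferase luminescence 48 h after infection, with compound added 1 h beforehand.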
(A counterscreen serves to expose hits that act by an unwanted route or on another target.)

A short description of experiment [11]: Primary qHTS for Huh7 cytotoxicity: counterscreen for inhibitors of MERS-S pseudotyped particle cell entry (AID 1479147). On activity change, negative = cytotoxicity: on the % scale 0 is the no-effect control and ±100 the full control effect. The settings on record: outcome: dose series up to 57.1 µM unless noted.
Experiment [12] can be described thus: Cytotoxicity counterscreen for inhibitors of SARS-CoV-2 cell entry (AID 1645845). Further: nearly all actives have a fitted effect of over 50% in size. On activity change, negative = cytotoxicity: on the % scale 0 is the no-effect control and ±100 the full control effect. The following applies: outcome: dose series up to 57.1 µM unless noted. Put shortly:
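Counterscreen run in the same HEK293-ACE2 line as the pseudotyped-particle entry assay, without particles. Viability after 48 h at 37 C was read as ATP luminescence, scaled between cell-containing and cell-free wells.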

The target of experiment [13] is Alpha-galactosidase (Coffea arabica) (UniProt Q42656). In words: Counterscreen for Glucocerebrosidase Inhibitors: qHTS Assay for Coffee Bean alpha-Galactosidase at pH 4.5 (AID 957; active means well fitted curve in the direction sought with a large enough effect; an effect the other way counts as inactive or inconclusive;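 further: plate controls were enzyme alone for no effect and no enzyme for full effect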). Put shortly: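 Quantitative HTS of compounds (0.7 nM to 77 uM) against coffee bean alpha-galactosidase at pH 4.5, measuring 4-methylumbelliferone fluorescence released from 80 uM substrate.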
Chain of Alpha-galactosidase (Coffea arabica) (Q42656 whole entry, looked up): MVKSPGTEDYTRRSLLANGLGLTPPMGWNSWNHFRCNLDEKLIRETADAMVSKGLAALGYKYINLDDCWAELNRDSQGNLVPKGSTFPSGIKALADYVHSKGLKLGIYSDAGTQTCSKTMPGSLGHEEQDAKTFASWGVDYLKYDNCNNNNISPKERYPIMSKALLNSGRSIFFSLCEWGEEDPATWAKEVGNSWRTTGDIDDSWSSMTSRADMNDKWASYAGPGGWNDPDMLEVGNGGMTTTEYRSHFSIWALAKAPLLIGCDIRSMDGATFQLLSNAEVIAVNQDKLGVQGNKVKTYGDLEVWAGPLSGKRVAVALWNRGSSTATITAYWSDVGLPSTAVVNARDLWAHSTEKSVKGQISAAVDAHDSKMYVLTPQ

Experiment [14] shares this target. In words: Counterscreen for Glucocerebrosidase Inhibitors: qHTS Assay for Coffee Bean alpha-Galactosidase at pH 5.9 (AID 998; active means well fitted curve in the direction sought with a large enough effect; an effect the other way counts as inactive or inconclusive;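 further: plate controls were uninhibited enzyme for no effect and no-enzyme basal signal for full effect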). Put shortly:
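Enzyme 2 nM + cpd (0.7 nM–77 uM titration) + 4-MU-alpha-Gal 80 uM, pH 5.9 citrate/Tween-20, RT 20 min, NaOH/glycine stop pH 10, fluor 365/440. Normalized to no-enzyme and full-activity controls; Hill-fit AC50.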

Experiment [15] can be described thus: Inducers of the Endoplasmic Reticulum Stress Response (ERSR) in human glioma: Validation (AID 504836; active means well fitted curve in the direction sought with a large enough effect; an effect the other way counts as inactive or inconclusive; further: 0% is about no effect). A digest of the protocol:
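Stably transfected U87-MG glioma cells carrying a GRP78-based luciferase sensor; 16 h compound incubation. Luminescence end-point read 10 min after Bright-Glo addition at room temperature.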

Each structure is given as a SMILES string. Inconclusive results are not listed. Calls of active or inactive are those of the source. Unless noted, the call rests on the fitted dose curve.

Regarding `CCN(CC)Cc1cc(Nc2ccnc3cc(Cl)ccc23)ccc1O`, the Potency in experiment [1] was 5.01 µM (active); in [2] it was 11.2 µM (active); in [3], 10 µM (active); in experiment [4], 14.1 µM (active); in experiment [7], 5.62 µM (active); in experiment [8], 3.83 µM (active). Besides, the results for the Potency in experiment [9] and in [10] were 11.2 µM (active) and 3.04 µM (active), respectively. Moreover, the Potency entry in experiment [5] and in experiment [6] was “inactive” throughout.

Turning to `CCOC(=O)Cc1ccc(-c2ccccc2)cc1`, the Potency result in experiment [3], in experiment [11], in experiment [5] and in [12] was “inactive” in each case.

As for `CN1C(CC(=O)c2ccccc2)CCCC1CC(O)c1ccccc1` (stereo unspecified), the Potency result in [3], in experiment [11], in experiment [5] and in experiment [12] was “inactive” in each case. In addition, in experiment [10], the Potency is 3.83 µM (active).

On to `CC(C)OC(=O)CCC/C=C\C[C@@H]1[C@@H](/C=C/[C@@H](O)COc2cccc(C(F)(F)F)c2)[C@H](O)C[C@@H]1O`, for which the Potency result in [3], in experiment [11] and in experiment [5] was “inactive” in each case. Further, the Potency was 21.5 µM (active) in experiment [8], 14.1 µM (active) in [9] and 10.8 µM (active) in experiment [10].

`CN(C)C/C=C/C(=O)Nc1cc2c(Nc3ccc(F)c(Cl)c3)ncnc2cc1OC1CCOC1` (stereo unspecified): the Potency is 10 µM (active) in experiment [3], 14.1 µM (active) in experiment [4] and 10 µM (active) in experiment [5].

`C=C1CC[C@H](O)CC1=C/C=C1\CCC[C@]2(C)[C@@H]([C@H](C)CCCC(C)(C)O)CC[C@@H]12`: the Potency result in [3], in experiment [11], in experiment [5] and in experiment [12] was “inactive” throughout.

Take `CNCC(=O)OCc1cccnc1N(C)C(=O)OC(C)[n+]1cnn(C[C@](O)(c2cc(F)ccc2F)[C@@H](C)c2nc(-c3ccc(C#N)cc3)cs2)c1` (stereo partly specified): the Potency result in experiment [3], in [11], in experiment [5] and in [12] was “inactive” in each case.

With `CC[C@@]1([C@@H]2O[C@@H]([C@H]3O[C@@](O)(CO)[C@H](C)C[C@@H]3C)C[C@@H]2C)CC[C@H]([C@]2(C)CCC3(C[C@H](O)[C@@H](C)[C@@H]([C@@H](C)[C@@H](OC)[C@H](C)C(=O)O)O3)O2)O1` (stereo partly specified), the Potency entry in experiment [3] and in [5] was “inactive” throughout. Also, the Potency in experiment [4] was 1.12 µM (active).

In the case of `C=C1/C(=C/C=C2\CCC[C@]3(C)[C@@H]([C@H](C)CCCC(O)(C(F)(F)F)C(F)(F)F)CC[C@@H]23)C[C@@H](O)C[C@@H]1O`, the Potency entry in experiment [3], in [11] and in experiment [5] was “inactive” throughout.

Turning to `Nc1nc(-n2cc(C(=O)O)c(=O)c3cc(F)c(N4CC(O)C4)c(Cl)c32)c(F)cc1F`, the Potency entry in experiment [3], in experiment [11], in [5] and in experiment [12] was “inactive” throughout.

On to `Nc1nc(Cl)nc2c1ncn2C1CC(O)C(CO)O1` (stereo unspecified), for which the values for the Potency in experiment [3], in experiment [8] and in [10] were 11.2 µM (active), 19.2 µM (active) and 19.2 µM (active), respectively. Also, the Potency entry in [11], in [5] and in [12] was “inactive” in each case.

In the case of `Cc1cc(N)c2ccccc2[n+]1CCCCCCCCCC[n+]1c(C)cc(N)c2ccccc21`, the call in experiment [13], in experiment [14] and in [15] was inactive. The activity change, negative = inhibition in experiment [3] is -2.83% [at 11.4 µM] (inactive). For the same compound, the figures for the activity change, negative = cytotoxicity in [11], in experiment [5] and in [12] were 1.39% [at 11.4 µM] (inactive), -0.518% [at 11.4 µM] (inactive) and -25.1% [at 11.3 µM] (inactive), respectively.

In the case of `C=C1/C(=C\C=C2/CCC[C@]3(C)[C@@H]([C@H](C)CCCC(C)(C)O)CC[C@@H]23)C[C@@H](O)C[C@@H]1O`, the Potency entry in experiment [3], in experiment [11], in [5] and in experiment [12] was “inactive” in each case.

For `CC[C@@]1(O)C(=O)OCc2c1cc1n(c2=O)Cc2c-1nc1cc(F)c(C)c3c1c2[C@@H](N)CC3`, the Potency entry in [3] and in experiment [11] was “inactive” throughout. Besides, the activity change, negative = inhibition in [9] is -94.1%.
